In PubChem BioAssay AID493167 (Broad Institute, 2011):
The source made the active and inactive calls.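 Rule for the calls: active = signal falls and fitted half-maximal concentration is at most ten times the sample's top valid dose; inconclusive = flat fit with 30 to 70% inhibition, or poor fit; inactive = change in the rising direction, plus the rest.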

tested on: LuxS (S-ribosylhomocysteine lyase), bacterial; test: LuxS enzyme inhibitors, dose response, biochemical, dry powder, set 3, absorbance (AID 493167); settings: purified Co-LuxS, SRH turnover, DTNB absorbance 412 nm; series mostly up to 35 µM

outcome, inactive:
O=S(=O)(Nc1ccccn1)c1ccccc1
C[C@@H]1CN([C@H](C)CO)C(=O)c2ccccc2-c2ccccc2CO[C@@H]1CN(C)Cc1ccc(Oc2ccccc2)cc1
Cc1noc(C)c1S(=O)(=O)Nc1ccc2c(c1)C(=O)N([C@@H](C)CO)C[C@@H](C)[C@@H](CN(C)Cc1ccc(Oc3ccccc3)cc1)O2
O=S(=O)(Nc1cccnc1)c1ccc(Oc2ccccc2)cc1
